CYP2C9 inhib = blockers of cytochrome P450 2C9 activity – biochemical, luminescence, ADME assay, primary screen. P11712. CYP2C9 Supersomes, luciferin-H conversion. inhibition, % at 5 µM. actives 20% (n = 96,000);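 active = blocking of liver enzyme CYP2C9 beyond about 50% at 5 µM, limit read from the data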
CYP2C19 act = human CYP2C19 activators, primary screen, biochemical, luminescence; recombinant CYP2C19, luciferin-H EGE luminescence; hits give high values; 0 = fully inhibited enzyme, 1 = untreated enzyme; AID 1025, 2008; activation factor at 5 µM; 96,000 tested, under 10 active; Cytochrome P450 2C19 (Homo sapiens), P33261;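 active = activation factor of at least 2 at 5 µM in the primary screen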;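 note: 0 = wells with 2.5 mM tranylcypromine and 1 = vehicle-only wells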
CYP2C9 activ = human CYP2C9 activators, primary screen, biochemical, luminescence; Cytochrome P450 2C9 (Homo sapiens), P11712; AID 1024, 2008; activation factor at 5 µM; recombinant CYP2C9, luciferin-H conversion; hits give high values; factor 1 = untreated enzyme, 0 = blocked; actives 1.4% (n = 96,000);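 active = activation factor of 2 or more for CYP2C9 at a 5 µM dose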;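 note: 0 = sulfaphenazole-blocked wells and 1 = vehicle-only wells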
Mac1 fbg enh = enhancers of CD11b/CD18 adhesion to fibrinogen, primary screen, K562 cells, luminescence; Integrin beta-2 (Homo sapiens) + Integrin alpha-M (Homo sapiens), P05107+P11215; ATPlite luminescence; activation, % at 10 µM; actives 0.07% (n = 93,000); AID 1499, 2009;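 active = 10 µM primary screen giving 50% or more activity, confirmed by 40% or more on retest at that dose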
Target sequence (P05107 whole entry, looked up, other chains not shown): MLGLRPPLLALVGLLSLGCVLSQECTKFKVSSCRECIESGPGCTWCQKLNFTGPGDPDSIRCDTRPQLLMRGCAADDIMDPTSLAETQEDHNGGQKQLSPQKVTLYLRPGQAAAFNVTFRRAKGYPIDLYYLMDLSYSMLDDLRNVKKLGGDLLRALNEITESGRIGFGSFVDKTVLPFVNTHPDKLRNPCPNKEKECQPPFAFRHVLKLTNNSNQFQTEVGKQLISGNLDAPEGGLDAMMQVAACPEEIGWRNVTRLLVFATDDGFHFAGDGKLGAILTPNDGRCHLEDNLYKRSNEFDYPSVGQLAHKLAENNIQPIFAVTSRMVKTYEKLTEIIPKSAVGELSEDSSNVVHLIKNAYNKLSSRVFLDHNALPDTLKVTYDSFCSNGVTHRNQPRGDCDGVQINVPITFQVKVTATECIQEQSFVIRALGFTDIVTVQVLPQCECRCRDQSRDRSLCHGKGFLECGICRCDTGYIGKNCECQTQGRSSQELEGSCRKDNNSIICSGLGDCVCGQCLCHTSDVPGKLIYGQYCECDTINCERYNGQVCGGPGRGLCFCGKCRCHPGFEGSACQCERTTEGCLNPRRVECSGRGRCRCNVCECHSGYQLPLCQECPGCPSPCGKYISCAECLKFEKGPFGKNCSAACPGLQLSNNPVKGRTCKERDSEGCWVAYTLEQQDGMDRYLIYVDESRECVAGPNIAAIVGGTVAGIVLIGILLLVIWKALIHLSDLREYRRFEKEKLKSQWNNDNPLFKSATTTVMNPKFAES
CYP2C19 inhib = blockers of cytochrome P450 2C19 activity – biochemical, luminescence, ADME assay, primary screen. inhibition, % at 5 µM. P33261. CYP2C19 Supersomes, luciferin-H EGE luminescence, 30 min. actives 21% (n = 96,000);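 active = CYP2C19 inhibition above a set limit at 5 µM in the primary screen, cut at about 50% in these data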;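 note: plate controls were negative control wells for no effect and 2.5 mM tranylcypromine positive control for full effect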
Mac1 fbg inh = inhibitors of CD11b/CD18 adhesion to fibrinogen, primary screen, K562 cells, luminescence; actives 0.54% (n = 93,000); ATPlite luminescence; Mn2+ added to activate the integrin; inhibition, % at 10 µM;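 active = primary inhibition of 50% or more at 10 µM, then 40% or more on retest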
* hit, by the source's call; / = no result shown. An excerpt weighted towards active compounds, which were near 28% of everything screened.

SMILES	CYP2C9 inhib	CYP2C19 act	CYP2C9 activ	Mac1 fbg enh	CYP2C19 inhib	Mac1 fbg inh
COc1ccc(NC(C)=O)cc1NC(C)C(=O)Nc1ccc(F)c(F)c1F (stereo unspecified)	47	0.3	0.5	-4	70*	-29
Cc1ccc(O)c(C2=NOC(O)(C(F)(F)C(F)F)C2)c1 (stereo unspecified)	53*	0.2	0.5	-2	84*	-12
Cc1cccc(NC(=O)/C=C/c2cccs2)n1	3	0.8	1	/	16	/
Cc1ccc(C(=O)Nc2ccc3c(c2)nc2n3CCSC2)cc1	10	1	0.9	-4	4	-2
O=C(NC1CCCC1)C(c1ccsc1)N(C(=O)Cc1cccs1)c1ccc(F)cc1 (stereo unspecified)	5	0.9	0.9	38	14	-16
COc1ccc(-c2ccc(-c3nnc(-c4ccncc4)o3)cc2)cc1	35	0.5	0.7	7	53*	7
O=C(NCc1ccc(Cl)cc1Cl)c1ccccn1	-23	0	1.2	2	99*	5
CCOC(=O)N1CCN(c2c(NCC3CCN(Cc4cccc(C)c4)CC3)c(=O)c2=O)CC1	-2	1.1	1	-5	-6	-6
CC1CN(c2cc(=O)n(-c3ccccc3)c(=O)[nH]2)CC(C)O1 (stereo unspecified)	8	1.1	0.9	0	-10	-51
Cc1cc(Cl)ccc1OCC(=O)NCCCCc1ccccc1	/	/	/	7	/	41
Cc1sc2ncnc(N(C)Cc3ccco3)c2c1C	78*	0	0.2	-5	96*	-21
CCOc1ccc(-c2nc(CSCC(=O)N3CCN(C(=O)c4ccco4)CC3)c(C)o2)cc1	80*	0.5	0.2	-1	45	-8
CC(C)OCCCNS(=O)(=O)c1ccc2c(c1)oc(=O)n2C	-13	0.6	1.1	-2	37	-12
Cc1cccc(OCC(=O)NCC(=O)n2nc(C)cc2C)c1	-114	0.4	2.1*	0	61*	2
Cc1cc(C)nc(-n2nc(C)cc2NC(=O)CNCc2ccccc2)n1	61*	0.7	0.4	-2	33	0
CNC(=S)N/N=C(\C)c1cccc([N+](=O)[O-])c1	/	/	/	2	/	2
Cc1nc(NS(=O)(=O)c2ccc(Br)cc2)c2c3c(sc2n1)CCC3	97*	0.2	0	-11	76*	93*
CCNC(=O)COC(=O)c1ccc(S(=O)(=O)N2CCCCCC2)cc1	34	1	0.7	-2	5	-13
CC(=O)c1ccc(NS(=O)(=O)Cc2ccc(Cl)cc2)cc1	77*	0.3	0.2	1	74*	0
CN(CC(=O)NCCC1=CCCCC1)S(=O)(=O)c1ccc2c(c1)CCC(=O)N2	32	1	0.7	0	4	-7
Cc1sc2nc3c(C(=O)N4CCN(c5ccccn5)CC4)cccn3c(=O)c2c1C	29	0.9	0.7	1	9	-6
COc1nnc(-c2ccc(N3CCCCC3)c(NC(C)=O)c2)c2ccccc12	66*	0.5	0.3	6	54*	-6
NC(=O)CSc1nc2cc3c(cc2c(=O)n1CCCC(=O)NCc1ccc2c(c1)OCO2)OCO3	74*	0.9	0.3	-2	7	3
Cc1ccc(C(=O)N(Cc2ccc3c(c2)OCO3)Cc2nc3ccccc3c(=O)[nH]2)cc1	39	0.5	0.6	2	45	-3
CCCC(c1nnnn1CS(=O)(=O)c1ccc(C)cc1)N1CCN(c2ccc(F)cc2)CC1 (stereo unspecified)	10	1.1	0.9	14	-5	0
CC(C)n1nnnc1SCC(=O)c1ccc2c(c1)OCCO2	4	0.4	1	/	63*	/
Cn1ccnc1SCC(=O)Nc1sccc1C#N	14	0.7	0.9	/	31	/
CCN(CC)c1ccc(C2C(C(=O)OCCOC)=C(C)NC3=C2C(=O)CC(C)(C)C3)cc1 (stereo unspecified)	19	0.7	0.8	2	30	-4

Source: PubChem BioAssay (Sanford-Burnham Center for Chemical Genomics)
